From the antibiotic and cytotoxicity screens of Wong et al. (2023) come the findings set out here.

Hit rate of the full screen: of about 39,000 compounds, about 1,500 (3.8%) were called active. Many of the other results were omitted from the sample, so actives are more common in it than they were.

The experiment has as its system HSkMC (human skeletal muscle cells). Description: cytotoxicity call (relative viability < 0.9). As to conditions: 10 µM.
Consider `CN1CCN(C(=O)C[C@H]2C=C[C@H](NC(=O)Nc3ccccc3F)[C@@H](CO)O2)CC1`, for which the cytotoxicity call was “inactive”.
Turning to `C[C@@H]1CN([C@H](C)CO)C(=O)Cc2cc(NC(=O)Cc3cn(C)c4ccccc34)ccc2O[C@H]1CN(C)Cc1ccc(-c2ccccc2)cc1`, the cytotoxicity call was “active”.
To `C[C@H]1CCCCO[C@H](CN(C)Cc2ccncc2)[C@@H](C)CN([C@@H](C)CO)C(=O)c2cc(NC(=O)CCC(F)(F)F)ccc2O1` belongs “inactive”.
As for `O=C(C[C@@H]1C[C@H]2c3cc(NC(=O)Nc4ccc(C(F)(F)F)cc4)ccc3O[C@H]2[C@H](CO)O1)NCc1ccc(Cl)cc1`, the cytotoxicity call is “active”.
For `O=C(C[C@@H]1CC[C@H](NC(=O)CN2CCOCC2)[C@@H](CO)O1)NCc1cccc(F)c1`, the cytotoxicity call is “inactive”.
`C[C@@H]1CN([C@@H](C)CO)C(=O)Cc2cc(NS(=O)(=O)c3cn(C)cn3)ccc2O[C@@H]1CN(C)C(=O)Nc1ccc(F)cc1`: the cytotoxicity call is “inactive”.
Consider `COc1ccc(S(=O)(=O)Nc2ccc3c(c2)C(=O)N([C@H](C)CO)C[C@@H](C)[C@H](CN(C)S(C)(=O)=O)O3)cc1`, for which the cytotoxicity call was “inactive”.
With `c1ccc2c(CSc3nc4ccccc4s3)cccc2c1` the entry was “inactive”; with `O=C1c2c(O)cccc2C(C2OC(CO)C(O)C(O)C2O)c2cc(CO)cc(O)c21` (centres undefined), “inactive”.
Consider `Cc1ccc(S(=O)(=O)Nc2ccc3c(c2)C(=O)N([C@@H](C)CO)C[C@H](C)[C@@H](CN(C)S(=O)(=O)c2ccc(F)cc2)OCCCC[C@@H](C)O3)cc1`, for which the cytotoxicity call is “inactive”.
With `C[C@H](CO)N1C[C@H](C)[C@H](CN(C)S(=O)(=O)c2cccs2)Oc2c(NS(=O)(=O)c3cn(C)cn3)cccc2C1=O` the entry was “inactive”.
To `C[C@H]1CN([C@@H](C)CO)C(=O)c2cc(NC(=O)Nc3ccc4c(c3)OCO4)ccc2O[C@@H]1CN(C)C(=O)Nc1ccc(C(F)(F)F)cc1` belongs “inactive”.
To `C[C@H](CO)N1C[C@H](C)[C@H](CN(C)Cc2ccc(Cl)c(Cl)c2)Oc2ccc(NC(=O)Nc3ccc4c(c3)OCO4)cc2CC1=O` belongs “active”; to `CC(C)NC(=O)Nc1ccc2c(c1)C(=O)N([C@@H](C)CO)C[C@H](C)[C@H](CN(C)S(=O)(=O)c1cccs1)O2`, “inactive”.
As to `CCC(=O)OCC(=O)C1(OC(=O)CC)C(C)CC2C3CCC4=CC(=O)C=CC4(C)C3(Cl)C(O)CC21C` (centres undefined), the cytotoxicity call was “inactive”.
Turning to `O=C(/C=C/c1ccc(CNc2ccc([C@H]3O[C@@H](CSc4ccncc4)C[C@H](c4ccccc4)O3)cc2)cc1)NO`, the cytotoxicity call was “active”.
With `CN(C)N(C)C(=O)[C@@]1(Cc2ccccc2)CCCN(C(=O)[C@@H](Cc2c[nH]c3ccccc23)NC(=O)C(C)(C)N)C1` the entry was “inactive”; with `O=C(O)CSCC(=O)N1CCCCC1`, “inactive”.
Regarding `C[C@]1(C(=O)NCC(F)(F)F)c2ccccc2C(=O)N(Cc2cc(C(F)(F)F)cc(C(F)(F)F)c2)[C@H]1c1ccc(CO)cc1`, the cytotoxicity call was “inactive”.
For the compound `Cc1noc(C)c1NC(=O)Nc1ccc2c(c1)C(=O)N([C@@H](C)CO)C[C@H](C)[C@H](CN(C)C(=O)Nc1ccc(C(F)(F)F)cc1)O2`, the cytotoxicity call was “inactive”.
To `COc1cc(/C=C/C(=O)NCCCNC(=O)/C=C/c2cc(OC)c(OC)c(OC)c2)cc(OC)c1OC` belongs “inactive”; to `COc1ccc(S(=O)(=O)Nc2ccc3c(c2)C(=O)N([C@@H](C)CO)C[C@@H](C)[C@@H](CN(C)Cc2ccc(C(F)(F)F)cc2)OCCCC[C@@H](C)O3)cc1`, “inactive”.
With `CC(=O)OC1CC(O)C(C)(C)C2CC(OC(C)=O)C3(C)C(CCC4(C)C(c5ccoc5)OC(=O)C5OC543)C12C` (centres undefined) the entry was “inactive”; with `C[C@H](CO)N1C[C@H](C)[C@@H](CN(C)C(=O)c2ccccc2)OCCCC[C@H](C)Oc2ccc(NC(=O)Nc3cccc4ccccc34)cc2C1=O`, “inactive”.
With `COc1ccc([C@H]2CC=CC[C@H](C)Oc3ccccc3C(=O)N(C)[C@H](Cc3ccccc3)C(=O)N2)c(OC)c1` the entry was “inactive”.
Turning to `C[C@@H]1CN([C@H](C)CO)S(=O)(=O)c2ccc(C#Cc3ccncc3)cc2O[C@@H]1CN(C)C(=O)C1CCC1`, the cytotoxicity call is “inactive”.
Consider `C[C@H](O)c1nc(=O)c2ccccc2[nH]1`, for which the cytotoxicity call is “inactive”.
With `COc1ccc(CN(C)C[C@H]2Oc3c(NS(C)(=O)=O)cccc3C(=O)N([C@H](C)CO)C[C@H]2C)cc1` the entry was “inactive”.
To `C[C@@H]1CN([C@H](C)CO)C(=O)c2cc(NC(=O)Nc3ccc(C(F)(F)F)cc3)ccc2O[C@@H]1CN(C)Cc1ccc(C(=O)Nc2ccccc2N)cc1` belongs “inactive”; to `CCOc1ccc2nc(C34CC5CC(CC(C5)C3)C4)ccc2c1`, “inactive”.
With `CO[C@H](CN(C)C(=O)c1ccc2c(c1)OCO2)[C@H](C)CN([C@H](C)CO)S(=O)(=O)c1ccc(C)cc1` the entry was “inactive”; with `C[C@@H]1CN([C@@H](C)CO)C(=O)c2cccc(NC(=O)Nc3ccccc3)c2O[C@H]1CN(C)Cc1ccc(Cl)c(Cl)c1`, “inactive”; with `CCS(=O)(=O)Nc1ccc2c(c1)C(=O)N(C)[C@H]1CC[C@H](CC(=O)N3CCN(C)CC3)O[C@@H]1CO2`, “inactive”.
Regarding `CC(C)NC(=O)Nc1ccc2c(c1)CC(=O)N([C@@H](C)CO)C[C@@H](C)[C@@H](CN(C)Cc1ccc3c(c1)OCO3)O2`, the cytotoxicity call is “inactive”.
To `Cc1noc(C)c1NC(=O)Nc1cccc2c1O[C@H](CN(C)S(C)(=O)=O)[C@@H](C)CN([C@H](C)CO)C2=O` belongs “inactive”.
Consider `Cc1noc(C)c1NC(=O)N(C)C[C@H]1Oc2ccc(NC(=O)Nc3ccc(C(F)(F)F)cc3)cc2C(=O)N([C@H](C)CO)C[C@@H]1C`, for which the cytotoxicity call is “inactive”.
To `C[C@H]1CN([C@@H](C)CO)C(=O)c2cc(NC(=O)Nc3ccc(C(F)(F)F)cc3)ccc2O[C@@H]1CN(C)Cc1ccccc1` belongs “inactive”; to `COc1ccc(CN(C)C[C@@H]2OCCCC[C@@H](C)Oc3ccc(NC(=O)Nc4ccc(C(F)(F)F)cc4)cc3C(=O)N([C@@H](C)CO)C[C@@H]2C)cc1`, “active”; to `C[C@@H]1CCCCO[C@H](CN(C)Cc2ccc(C(=O)Nc3ccccc3N)cc2)[C@@H](C)CN([C@@H](C)CO)C(=O)c2cc(NC(=O)Nc3ccc(C(F)(F)F)cc3)ccc2O1`, “inactive”.
To `C[C@@H]1CN([C@@H](C)CO)C(=O)c2cc(NC(=O)Nc3ccc(F)cc3)ccc2O[C@@H](C)CCCCO[C@@H]1CN(C)CC1CCCCC1` belongs “active”; to `CN(C)CCCNC(=O)C[C@@H]1C=C[C@@H](NC(=O)Cc2cccnc2)[C@@H](CO)O1`, “inactive”; to `Cc1cccc(NC(=O)Nc2ccc3c(c2)C(=O)N(C)[C@@H]2CC[C@H](CC(=O)NCc4ccccc4Cl)O[C@@H]2CO3)c1`, “inactive”.
To `Cc1coc(C)c1C(=O)O[C@@H]1O[C@@H](C)[C@H](O)[C@@H](O)[C@H]1O` belongs “active”; to `C[C@H](CO)N1C[C@H](C)[C@@H](CN(C)C(=O)C2CCCCC2)Oc2cc(-c3cncnc3)ccc2S1(=O)=O`, “inactive”.
As for `C[C@@H]1CN([C@H](C)CO)C(=O)c2cc(NC(=O)NC3CCCCC3)ccc2O[C@@H](C)CCCCO[C@H]1CN(C)C(=O)NC1CCCCC1`, the cytotoxicity call was “inactive”.
For the compound `C[C@H](CO)N1C[C@H](C)[C@H](CN(C)C(=O)CN2CCOCC2)Oc2ncc(C#C[C@@H](C)O)cc2C1=O`, the cytotoxicity call was “inactive”.
To `C[C@H]1CN([C@@H](C)CO)C(=O)Cc2cc(NC(=O)Nc3cccc4ccccc34)ccc2O[C@@H]1CN(C)Cc1ccc(C(F)(F)F)cc1` belongs “inactive”; to `C[C@@H]1CN([C@@H](C)CO)C(=O)c2cc(-c3cccc(C(=O)N(C)C)c3)cnc2O[C@@H]1CN(C)S(=O)(=O)c1cccc(F)c1`, “inactive”.
With `Cc1noc(C)c1S(=O)(=O)Nc1ccc2c(c1)C(=O)N([C@H](C)CO)C[C@H](C)[C@@H](CN(C)Cc1ccc(C(F)(F)F)cc1)OCCCC[C@@H](C)O2` the entry was “inactive”; with `Cc1nc2cc(C)c(C)cc2s1`, “inactive”.
To `C[C@H](CO)N1C[C@H](C)[C@H](CN(C)Cc2ccncc2)OCCCC[C@H](C)Oc2ccc(NC(=O)Cc3ccccc3)cc2C1=O` belongs “inactive”.
Turning to `Cc1cc(C(=O)Nc2cccc3c2O[C@@H](CN(C)Cc2ccc(C(=O)O)cc2)[C@@H](C)CN([C@@H](C)CO)C3=O)n(C)n1`, the cytotoxicity call was “inactive”.
To `Fc1ccccc1-c1nc2ccn(Cc3ccc(-c4ccc(C(F)(F)F)cc4C(F)(F)F)nn3)cc-2n1` belongs “active”.
To `C[C@H](CO)N1C[C@H](C)[C@@H](CN(C)C(=O)Nc2ccc(C(F)(F)F)cc2)Oc2c(NC(=O)Nc3ccc(C(F)(F)F)cc3)cccc2C1=O` belongs “active”; to `C[C@@H]1CN([C@@H](C)CO)C(=O)c2cc(NC(=O)Nc3ccc(C(F)(F)F)cc3)ccc2O[C@@H](C)CCCCO[C@H]1CN(C)C(=O)Nc1cccc2ccccc12`, “inactive”.
With `Cc1cc(Cl)cc2sc(N(Cc3ccccn3)C(=O)c3ccc(S(=O)(=O)N4CCCC4)cc3)nc12` the entry was “inactive”; with `COc1ccc2c3c(n(c2c1)C)[C@@H](CO)N(Cc1ccccc1)C[C@]13CCN(CC1)C(=O)Nc1cccc(c1)F`, “inactive”.
Take `CC(C)NC(=O)N(C)C[C@H]1Oc2ccc(NS(=O)(=O)c3ccc(F)cc3)cc2CC(=O)N([C@@H](C)CO)C[C@H]1C`: the cytotoxicity call was “inactive”.
With `C[C@H](CO)N1C[C@H](C)[C@H](CN(C)Cc2ccc(C(=O)Nc3ccccc3N)cc2)Oc2ccc(NC(=O)C3CCCCC3)cc2C1=O`, the cytotoxicity call was “inactive”.
In the case of `CO[C@@H]1CN(C)C(=O)c2cc(NC(=O)C3CC3)ccc2OC[C@H](C)N(C(=O)Cc2ccccn2)C[C@@H]1C`, the cytotoxicity call is “inactive”.
